Data reported in PubChem BioAssay AID1053144 (Broad Institute, 2014).
Out of some 3,400 compounds screened, about 160 (4.7%) were called active.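 How the source made its calls: active means fitted curve reaches 30% activation at a concentration no higher than the top valid tested dose, luminescence rising; inconclusive means no clear call, values can overlap the other calls; inactive means signal moving opposite to the expected increase, plus the rest.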 Not all results are given here. Results with a measured potency or affinity are listed apart.

assay: TCF/LEF reporter activation in neural progenitors – cell-based, iPS-derived NPC, luciferase, Wnt3a, cherry-pick, dose response (AID 1053144); details: Wnt3a EC25, 24 h; series mostly up to 26 µM; activation: at the top concentration;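 further: Wnt3a stimulus is conditioned medium from Wnt3a-transfected mouse L cells at 5% in well; 0% = neutral control wells and 100% = CHIR-99021 positive control wells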

activation, inactive:
CCCC(=O)Nc1nc2ccc(OCC)cc2s1 16.3%
CCC(=O)Nc1nc2cc(OC)ccc2s1 13.7%
COCC(=O)Nc1nc2ccc(C)cc2s1 6.09%
COc1ccc2sc(NC(C)=O)nc2c1 11%
Cc1ccc(-c2cn3c(=O)cc(C)[nH]c3n2)cc1 12.7%
CCN(CC)S(=O)(=O)c1ccc(NS(=O)(=O)c2cccc(C)c2)cc1 9.12%
Cc1ccc(/C=N/Nc2ncnc3nc[nH]c23)cc1 12.2%
Cc1cccc(N2CCN(C(=O)CCCOc3ccccc3)CC2)c1C 6.59%
CCN1C(=O)CCN(C2CCCC2)c2nc(Nc3ccc(C(=O)NC4CCN(C)CC4)cc3OC)ncc21 4.88%
CC(=O)Nc1ccc(C(=O)COC(=O)C2CC2C)c(F)c1 (configuration not stated) 3.26%
Fc1ccc(-c2ccc3c(n2)CCCN3Cc2ccccn2)cc1 9.57%
O=C(Nc1ccccc1N1CCN(c2ccccc2)CC1)c1ccccc1 -3.36%
O=C(NC(=O)c1ccccc1)Nc1ccccc1O 4.25%
Oc1[nH]c2ccccc2c1C=Nc1ccc2c(c1)OCO2 14.2%
COc1ccccc1C(=O)N(C)c1nnc(-c2ccccc2)s1 17.6%
CCOc1cccc(C(=O)Nc2ccc3c(c2)OCCO3)c1 5.21%
CCNc1nc(-c2cc3ccccc3o2)cs1 2.6%
c1ccc2oc(-c3ccn[nH]3)cc2c1 10.9%
Oc1ccc(Cl)cc1CNc1nccs1 10.9%
CN(C)c1ccc(/C=N/NC(=O)c2ccn(C)n2)cc1 13.3%
O=C(NCCc1cccs1)C1CC(c2ccccc2[N+](=O)[O-])=NO1 (configuration not stated) 9.24%
Clc1ccccc1CSc1nc2ccncc2[nH]1 8.37%
CC(=O)Nc1ccc2nc(-c3ccccn3)[nH]c2c1 3.19%
c1ccc(-c2ccc(-c3ccccn3)s2)nc1 13.1%
NC(=O)c1ccccc1OCc1nc2ccccc2s1 8.49%
Cc1ccc(NC(=O)c2cc3c(s2)CCCC3)cc1 16.9%
COc1ccc(-c2cc(-c3ccc(OC)cc3)[nH]n2)cc1 3.32%
COc1ccc2cc(-c3ccccc3)ncc2c1 11.6%
O=C(Nc1ccc(Br)cc1)c1cc2ccccn2n1 9.98%
Cc1ccc(C)c(NC(=O)c2cc3ccccn3n2)c1 10.6%
Clc1ccc(-n2nnc(-c3cccnc3)n2)cc1Cl 9.11%
O=C(Nc1ccc(F)cc1F)c1csc(-c2cccs2)n1 8.48%
Cc1nc([N+](=O)[O-])cn1CC(O)c1ccc(Cl)cc1 (configuration not stated) 0.757%
COc1ccc(C(=O)c2oc3ccc(OC)cc3c2N)cc1 9.38%
Nc1c(C(=O)c2ccccc2)oc2ccc(Br)cc12 5.38%
COc1ccc(C(=O)Nc2ccc3c(c2)nc2n3CCSC2)cc1 12.5%
Cc1ccc2cc(C#N)c(SCC(=O)N3CCCC3)nc2c1 8.83%
NC(=O)C(=O)N/N=C1\CCc2ccccc21 10.6%
O=C(CC(=O)c1ccccc1)Nc1ccccc1 12.6%
CC(=O)Nc1cccc(NC(=O)CCCC(=O)O)c1 -0.366%
CC(C)c1ccc(Nc2nnc(SCC(=O)NCC3CCCO3)s2)cc1 (configuration not stated) 16.7%
CCCc1cc(C(=O)Nc2cccc(Cl)c2)no1 5.04%
CCCc1cc(C(=O)Nc2cccnc2)no1 10.9%
O=C(Nc1ccc(N2CCCCC2)cc1)c1cncc(Br)c1 15.3%
Nc1c(-c2cccc(Cl)c2)cnc2c(-c3ccccc3)cnn12 4.5%
O=C(NN=Cc1ccc2c(c1)OCO2)c1ccccc1 18.2%
Cc1occc1C(=O)N/N=C/c1ccc2c(c1)OCO2 2.18%
CCOC(=O)c1ccc(-c2ccc(C=O)o2)cc1 7.08%
CCOC(=O)c1ccc(NC(=O)N(CC)CC)cc1 11.7%
O=C(Nc1ccc2c(c1)OCCO2)c1cncc(Br)c1 6.75%
C=CCn1c(C)cc(C(=O)CSc2nc3ccccc3o2)c1C 2.6%
COc1cc(C2C3=C(CC(C)(C)CC3=O)Nc3c2c(=O)[nH]c(=O)n3Cc2ccccc2)ccc1O (configuration not stated) 3.49%
CC(=O)Oc1ccc2occ(C(=O)c3cccs3)c2c1 17.3%
O=C(c1ccc(Br)cc1)c1coc2ccc(O)cc12 18.8%
COc1ccc(C(=O)NN/C(=N/S(=O)(=O)c2ccc(C)cc2)c2ccccc2)cc1 7.8%
Cc1[nH]c2ccc(F)cc2c1CCN1C(=O)OC(C)(C)C1(C)O (configuration not stated) 5.62%
COc1cc(/C=C/C(=O)N2CCC=CC2=O)cc(OC)c1OC -6.11%
COc1ccc(C(=O)O/N=C(\N)c2ccccc2)cc1OC 11.8%
Oc1ccc(-c2cn3ccccc3n2)cc1 23.2%
CC(=O)Nc1ccccc1OCC(=O)c1ccc2c(c1)OCO2 9.06%
C(=C\c1nc(-c2ccncc2)no1)/c1ccccc1 9.12%
Clc1ccccc1/C=C/c1nc(-c2cccnc2)no1 6.34%
COc1ccc2[nH]cc(/C=C/C(=O)c3ccccc3)c2c1 20.3%
Cc1ccc(NC(=O)C(=O)c2c[nH]c3ccccc23)cc1 9.92%
Cc1cccc2cc(/C=N/Nc3ccc(C(=O)O)cc3)c(Cl)nc12 8.76%
Brc1ccccc1-n1nnc(-c2cnc3ccccc3c2)n1 3.75%
COc1ccc(-c2ccc(SCC(=O)Nc3nnc(C)s3)nn2)cc1 3.75%
COc1ccc(C(=O)Nc2cc(C)on2)cc1 4.98%
O=C(COc1ccc2c(c1)CCC2)N1CCc2ccccc21 16.6%
O=C(COc1ccc([N+](=O)[O-])cc1Cl)N1CCc2ccccc21 5.95%
O=C(Nc1ccccn1)C(=O)Nc1ccccn1 7.92%
O=C(Nc1ccccc1O)c1csc2c1CCCC2 6.88%
Cc1cc(SCC(=O)c2ccc(Cl)cc2)nc(=O)[nH]1 8.19%
O=C(Nc1nc(-c2ccccn2)cs1)C12CC3CC(CC(O)(C3)C1)C2 8.62%
CCC(C)NC(=O)c1cc(-c2ccc3c(c2)OCO3)on1 (configuration not stated) 13.7%
O=c1c(N=Nc2ccccc2)c[nH]n1-c1ccccc1 14.2%
c1ccc(N=NC2=NN(c3ccccc3)CS2)cc1 11.2%
CCc1ccc(C(=O)CCC(=O)Nc2ccc(OC)c(S(=O)(=O)N3CCCCC3)c2)cc1 5.78%
CCOc1ccccc1-n1nnnc1SCC(=O)O 0.553%
Cc1c(CC(=O)N[C@H](C(=O)O)C(C)C)c(=O)oc2cc3c(cc12)CCC(C)(C)O3 5.83%
Cn1cccc1-c1nc2ccc(NC(=O)c3ccco3)cc2[nH]1 11.8%
O=C(Nc1ccc2nc(-c3ccco3)[nH]c2c1)c1ccco1 12.9%
